# Reference: PubChem BioAssay AID1159580 (chemical genetic matrix, 2015)
# Among all 5,500 compounds or so, about 2,000 (36%) were called active. Inconclusive results (about 18%) are left out. Some of the results follow. Unmarked numbers belong to inactive results. No stated cut-off is given here; in the data, active means normalized growth mostly below about 0.91 (no sharp cut-off); inconclusive means no clear call, values can overlap the other calls; inactive means mostly above about 0.92.
# Test: chemical genetic growth profiling, strain panel (AID 1159580);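 further: tested at 20 µM; growth read once vehicle control cultures reached saturation at 30 °C; 1 = growth at the plate median or of vehicle wells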
# Conditions: growth OD
compound,measurement,setting,value
Cc1cc(C(C)(C)C)c(O)c(C(C)(C)C)c1,normalized growth,"S. cerevisiae deletion strains, locus YJR075W, strain HOC1, stronger effect = lower value",0.929
same,normalized growth,"S. cerevisiae deletion strains, locus YKL009W, strain mrt4, stronger effect = lower value",1
same,normalized growth,"S. cerevisiae deletion strains, locus YKL068W, stronger effect = lower value",0.978
same,normalized growth,"S. cerevisiae deletion strains, locus YKL085W, strain MDH1 (second series), stronger effect = lower value",1
same,normalized growth,"S. cerevisiae deletion strains, locus YKL085W, strain MDH1, stronger effect = lower value",1
same,normalized growth,"S. cerevisiae deletion strains, locus YKL160W, strain elf1, stronger effect = lower value",1
same,normalized growth,"S. cerevisiae deletion strains, locus YKL190W, strain CNB1, stronger effect = lower value",0.96
same,normalized growth,"S. cerevisiae deletion strains, locus YKR001C, strain vps1, stronger effect = lower value",0.927
same,normalized growth,"S. cerevisiae deletion strains, locus YKR026C, strain gcn3, stronger effect = lower value",0.978
same,normalized growth,"S. cerevisiae deletion strains, locus YKR091W, strain srl3, stronger effect = lower value",0.986
same,normalized growth,"S. cerevisiae deletion strains, locus YLL001W, strain dnm1, stronger effect = lower value",0.99
same,normalized growth,"S. cerevisiae deletion strains, locus YLL026W, stronger effect = lower value",0.954
same,normalized growth,"S. cerevisiae deletion strains, locus YLL041C, strain sdh2, stronger effect = lower value",0.978
same,normalized growth,"S. cerevisiae deletion strains, locus YLR027C, strain aat2, stronger effect = lower value",0.932
same,normalized growth,"S. cerevisiae deletion strains, locus YLR039C, strain RIC1, stronger effect = lower value",0.861
same,normalized growth,"S. cerevisiae deletion strains, locus YLR058C, strain SHM2, stronger effect = lower value",0.964
same,normalized growth,"S. cerevisiae deletion strains, locus YLR102C, strain apc9, stronger effect = lower value",0.989
same,normalized growth,"S. cerevisiae deletion strains, locus YLR113W, strain HOG1, stronger effect = lower value",0.85 (active)
same,normalized growth,"S. cerevisiae deletion strains, locus YLR221C, strain rsa3, stronger effect = lower value",0.853 (active)
same,normalized growth,"S. cerevisiae deletion strains, locus YLR258W, strain gsy2, stronger effect = lower value",0.997
same,normalized growth,"S. cerevisiae deletion strains, locus YLR262C, strain YPT6 (second series), stronger effect = lower value",0.956
same,normalized growth,"S. cerevisiae deletion strains, locus YLR262C, strain YPT6, stronger effect = lower value",0.85
same,normalized growth,"S. cerevisiae deletion strains, locus YLR268W, strain sec22, stronger effect = lower value",0.944
same,normalized growth,"S. cerevisiae deletion strains, locus YLR320W, strain mms22, stronger effect = lower value",0.904
same,normalized growth,"S. cerevisiae deletion strains, locus YLR330W, strain CHS5, stronger effect = lower value",0.99
same,normalized growth,"S. cerevisiae deletion strains, locus YLR342W, strain FKS1 (second series), stronger effect = lower value",1.09
same,normalized growth,"S. cerevisiae deletion strains, locus YLR342W, strain FKS1, stronger effect = lower value",0.975
same,normalized growth,"S. cerevisiae deletion strains, locus YLR357W, strain rsc2, stronger effect = lower value",0.966
same,normalized growth,"S. cerevisiae deletion strains, locus YLR370C, strain arc18, stronger effect = lower value",0.986
same,normalized growth,"S. cerevisiae deletion strains, locus YLR371W, strain rom2, stronger effect = lower value",1.01
same,normalized growth,"S. cerevisiae deletion strains, locus YLR384C, strain iki3, stronger effect = lower value",0.971
same,normalized growth,"S. cerevisiae deletion strains, locus YLR418C, strain cdc73, stronger effect = lower value",0.855
same,normalized growth,"S. cerevisiae deletion strains, locus YML016C, strain PPZ1, stronger effect = lower value",0.997
same,normalized growth,"S. cerevisiae deletion strains, locus YML032C, strain rad52, stronger effect = lower value",0.973
same,normalized growth,"S. cerevisiae deletion strains, locus YML120C, strain ndi1, stronger effect = lower value",0.938
same,normalized growth,"S. cerevisiae deletion strains, locus YML124C, strain tub3, stronger effect = lower value",0.995
same,normalized growth,"S. cerevisiae deletion strains, locus YMR058W, strain fet3, stronger effect = lower value",0.968
same,normalized growth,"S. cerevisiae deletion strains, locus YMR078C, strain ctf18, stronger effect = lower value",0.995
same,normalized growth,"S. cerevisiae deletion strains, locus YMR125W, strain sto1, stronger effect = lower value",0.989
same,normalized growth,"S. cerevisiae deletion strains, locus YMR129W, stronger effect = lower value",1
same,normalized growth,"S. cerevisiae deletion strains, locus YMR205C, strain PFK2, stronger effect = lower value",0.998
same,normalized growth,"S. cerevisiae deletion strains, locus YMR223W, strain ubp8, stronger effect = lower value",0.958
same,normalized growth,"S. cerevisiae deletion strains, locus YMR231W, strain pep5, stronger effect = lower value",0.989
same,normalized growth,"S. cerevisiae deletion strains, locus YMR263W, strain SAP30, stronger effect = lower value",0.898
same,normalized growth,"S. cerevisiae deletion strains, locus YMR307W, strain GAS1, stronger effect = lower value",0.901
same,normalized growth,"S. cerevisiae deletion strains, locus YNL067W, strain RPL9B, stronger effect = lower value",0.926
same,normalized growth,"S. cerevisiae deletion strains, locus YNL071W, strain lat1, stronger effect = lower value",0.997
same,normalized growth,"S. cerevisiae deletion strains, locus YNL128W, strain TEP1, stronger effect = lower value",0.874
same,normalized growth,"S. cerevisiae deletion strains, locus YNL153C, strain GIM3, stronger effect = lower value",0.917
same,normalized growth,"S. cerevisiae deletion strains, locus YNL183C, strain NPR1, stronger effect = lower value",0.938
same,normalized growth,"S. cerevisiae deletion strains, locus YNL209W, strain ssb2, stronger effect = lower value",0.993
same,normalized growth,"S. cerevisiae deletion strains, locus YNL233W, strain BNI4, stronger effect = lower value",0.844 (active)
same,normalized growth,"S. cerevisiae deletion strains, locus YNL248C, strain rpa49, stronger effect = lower value",0.904
same,normalized growth,"S. cerevisiae deletion strains, locus YNL250W, strain rad50, stronger effect = lower value",0.993
same,normalized growth,"S. cerevisiae deletion strains, locus YNL271C, strain bni1, stronger effect = lower value",1
same,normalized growth,"S. cerevisiae deletion strains, locus YNL298W, strain CLA4, stronger effect = lower value",0.962
same,normalized growth,"S. cerevisiae deletion strains, locus YNL307C, strain MCK1, stronger effect = lower value",0.98
same,normalized growth,"S. cerevisiae deletion strains, locus YNL322C, strain KRE1 (second series), stronger effect = lower value",1.01
same,normalized growth,"S. cerevisiae deletion strains, locus YNL322C, strain KRE1, stronger effect = lower value",0.975
same,normalized growth,"S. cerevisiae deletion strains, locus YNR049C, strain mso1, stronger effect = lower value",0.982
same,normalized growth,"S. cerevisiae deletion strains, locus YNR052C, strain pop2, stronger effect = lower value",1
same,normalized growth,"S. cerevisiae deletion strains, locus YOL006C, strain TOP1, stronger effect = lower value",0.888
same,normalized growth,"S. cerevisiae deletion strains, locus YOL012C, strain htz1",2.14 [resistant] (active)
same,normalized growth,"S. cerevisiae deletion strains, locus YOL147C, strain pex11, stronger effect = lower value",0.996
same,normalized growth,"S. cerevisiae deletion strains, locus YOR001W, strain rrp6, stronger effect = lower value",0.916
same,normalized growth,"S. cerevisiae deletion strains, locus YOR061W, strain CKA2, stronger effect = lower value",0.966
same,normalized growth,"S. cerevisiae deletion strains, locus YOR069W, strain VPS5, stronger effect = lower value",0.997
same,normalized growth,"S. cerevisiae deletion strains, locus YOR070C, strain gyp1, stronger effect = lower value",0.957
same,normalized growth,"S. cerevisiae deletion strains, locus YOR080W, strain dia2, stronger effect = lower value",0.99
same,normalized growth,"S. cerevisiae deletion strains, locus YOR083W, strain WHI5, stronger effect = lower value",0.986
same,normalized growth,"S. cerevisiae deletion strains, locus YOR106W, strain vam3, stronger effect = lower value",0.966
same,normalized growth,"S. cerevisiae deletion strains, locus YOR136W, strain idh2, stronger effect = lower value",0.974
same,normalized growth,"S. cerevisiae deletion strains, locus YOR144C, strain elg1, stronger effect = lower value",0.987
same,normalized growth,"S. cerevisiae deletion strains, locus YOR184W, strain ser1, stronger effect = lower value",1.01
same,normalized growth,"S. cerevisiae deletion strains, locus YOR231W, strain MKK1, stronger effect = lower value",0.916
same,normalized growth,"S. cerevisiae deletion strains, locus YOR265W, strain rbl2, stronger effect = lower value",0.992
same,normalized growth,"S. cerevisiae deletion strains, locus YOR270C, strain vph1, stronger effect = lower value",0.84
same,normalized growth,"S. cerevisiae deletion strains, locus YOR290C, strain snf2, stronger effect = lower value",0.954
same,normalized growth,"S. cerevisiae deletion strains, locus YOR316C, strain cot1, stronger effect = lower value",0.992
same,normalized growth,"S. cerevisiae deletion strains, locus YPL051W, strain arl3, stronger effect = lower value",0.954
same,normalized growth,"S. cerevisiae deletion strains, locus YPL055C, strain LGE1, stronger effect = lower value",0.798
same,normalized growth,"S. cerevisiae deletion strains, locus YPL078C, strain atp4, stronger effect = lower value",0.99
same,normalized growth,"S. cerevisiae deletion strains, locus YPL106C, strain sse1, stronger effect = lower value",0.917
same,normalized growth,"S. cerevisiae deletion strains, locus YPL240C, strain hsp82, stronger effect = lower value",0.985
same,normalized growth,"S. cerevisiae deletion strains, locus YPL241C, strain CIN2, stronger effect = lower value",0.98
same,normalized growth,"S. cerevisiae deletion strains, locus YPL256C, strain CLN2, stronger effect = lower value",0.922
same,normalized growth,"S. cerevisiae deletion strains, locus YPR119W, strain clb2, stronger effect = lower value",0.995
same,normalized growth,"S. cerevisiae deletion strains, locus YPR141C, strain kar3, stronger effect = lower value",0.97
same,normalized growth,"S. cerevisiae deletion strains, locus YPR163C, strain tif3, stronger effect = lower value",0.981
same,normalized growth,"S. cerevisiae deletion strains, locus YPR167C, strain met16, stronger effect = lower value",0.985
same,normalized growth,"S. cerevisiae deletion strains, strain wtn01, stronger effect = lower value",0.938
same,normalized growth,"S. cerevisiae strains, strain wild type, stronger effect = lower value",0.933
